In all, about 33,000 sequences were measured (“E-score (-0.5 to 0.5)”: median about -0.012, highest 2% from about 0.27 on). The sample holds the highest values, similar sequences and a random draw of the others, so the mix is not that of the screen.

For this assay, the target named is T1, Vhr1 (UniProt P40522).
T1 sequence: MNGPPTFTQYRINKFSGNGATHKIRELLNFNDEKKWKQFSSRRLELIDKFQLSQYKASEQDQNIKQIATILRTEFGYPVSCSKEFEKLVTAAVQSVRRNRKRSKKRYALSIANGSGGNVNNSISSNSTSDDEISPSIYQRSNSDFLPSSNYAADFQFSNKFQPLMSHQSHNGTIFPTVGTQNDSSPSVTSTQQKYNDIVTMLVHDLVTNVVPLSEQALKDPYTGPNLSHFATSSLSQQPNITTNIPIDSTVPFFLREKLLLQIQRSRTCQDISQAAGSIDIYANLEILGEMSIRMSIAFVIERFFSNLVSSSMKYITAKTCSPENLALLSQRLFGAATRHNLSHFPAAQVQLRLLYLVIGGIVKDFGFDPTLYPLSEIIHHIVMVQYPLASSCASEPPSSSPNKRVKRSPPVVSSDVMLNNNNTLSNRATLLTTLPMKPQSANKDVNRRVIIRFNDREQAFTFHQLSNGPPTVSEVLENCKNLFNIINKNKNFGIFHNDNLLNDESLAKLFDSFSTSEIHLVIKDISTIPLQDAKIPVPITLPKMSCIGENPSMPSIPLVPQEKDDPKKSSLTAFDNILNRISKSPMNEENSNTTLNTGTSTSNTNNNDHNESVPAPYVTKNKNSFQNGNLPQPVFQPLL
The experiment in a line: PBM E-score (8-mer binding enrichment) (E-score (-0.5 to 0.5)); higher = stronger / more preferred TF binding. The conditions noted are these: protein concentration: 200 nM; construct: GST-full length. How it is done: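 Universal 'all 10-mer' protein binding microarrays (Agilent AMADID 015681) probed with GST-tagged S. cerevisiae TFs (full-length or DBD) made by in vitro transcription/translation (PURExpress), about 100-200 nM. Bound TF was detected with fluorescent anti-GST. Each ungapped 8-mer (which stands for itself and its reverse complement) is scored by the PBM enrichment score (E-score), a modified Wilcoxon-Mann-Whitney statistic from -0.5 to +0.5, computed with the Universal PBM Analysis Suite. Scale: above 0.35 generally sequence-specific binding.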
Regarding GACTCCGC, the “PBM E-score” value came out at 0.38.

Turning to AAGCTCCA, the “PBM E-score” value is 0.111.

CAGCCAGG: the “PBM E-score” value is 0.0621.

On to CGTGGGGA, for which the “PBM E-score” value is 0.0323.

Regarding GGGACTGA, the “PBM E-score” value was -0.174. Regarding ATTATACA, the “PBM E-score” value was 0.00881. GGGAATAA: the “PBM E-score” value came to -0.0372. For AATCACCT, the “PBM E-score” value was determined as 0.312. Turning to CCACTCCA, the “PBM E-score” value amounted to 0.0742. Regarding CTAGCCTA, the “PBM E-score” value is -0.153. The value for GGCAAAGA was -0.0131; that for ACCACCCC was 0.112; that for ACGATTGC was 0.0187. Consider GATTCACA, for which the “PBM E-score” value came to 0.326. For the sequence CGGATTGA, the “PBM E-score” value was 0.132. Regarding GAGACTCC, the “PBM E-score” value was found to be 0.286. The result for GGTCGCAC reads 0.0284. On to CAGTCAGG, for which the “PBM E-score” value was 0.175. On to AACTAAAT, for which the “PBM E-score” value worked out at -0.0313. Consider AGCGATTC, for which the “PBM E-score” value came to 0.168. As for CCTCACAC, the “PBM E-score” value is -0.0104. Regarding GTGTATCA, the “PBM E-score” value amounted to 0.275. As to AGCTGTAC, the “PBM E-score” value was 0.016.

Take ACGACTCA: the “PBM E-score” value was determined as 0.445.

For GGAAGTCC, the “PBM E-score” value is -0.212. Turning to AGTAGTTA, the “PBM E-score” value came out at 0.0583. On to AGCTTGTA, for which the “PBM E-score” value is -0.0135.

For CTGGGTGC, the “PBM E-score” value was found to be 0.123. The result for CAGAGTTC reads -0.0458.

For CATGAGAG, the “PBM E-score” value was found to be 0.147.

As to GCTTTATA, the “PBM E-score” value was -0.261. As to AGCCATTC, the “PBM E-score” value stood at -0.00524.

As for ACTGAGTA, the “PBM E-score” value amounted to 0.263. As to CTACTTCC, the “PBM E-score” value is -0.0528. Turning to TGAAATAA, the “PBM E-score” value is -0.158.

As to CACCTTAA, the “PBM E-score” value came out at -0.0968. With ACCCATGG, the “PBM E-score” value was 0.211. On to ATACTCAG, for which the “PBM E-score” value stood at 0.274. Consider ATCTCAAA, for which the “PBM E-score” value stood at -0.0488. The result for ATCGCCTA reads 0.0387; that for ATTTTATC, -0.13. The value for CGTGTCTA was 0.124; that for CACGCAGG was -0.0242. On to CTAGTCAA, for which the “PBM E-score” value amounted to 0.124. In the case of ACACACGC, the “PBM E-score” value was determined as 0.183.

GAATGCAC: the “PBM E-score” value is 0.109. The value for CTGACTGC was 0.298; that for CAAGACTC was 0.295; that for TCATATGA was 0.381. AAGTCACC: the “PBM E-score” value worked out at 0.301. As to CGTCATAC, the “PBM E-score” value was 0.189. As to CAGAACAG, the “PBM E-score” value was 0.066. The value for CATGAGTA was 0.225. For the sequence TAGTGTGA, the “PBM E-score” value was 0.088.

As to TCTCACAA, the “PBM E-score” value was 0.0793. The value for CTGATGGC was 0.0804; that for ATCACATA was 0.19. Regarding TCCATGAA, the “PBM E-score” value stood at 0.123.

In the case of CGTCACGA, the “PBM E-score” value stood at 0.00392. The value for AGACTCCC was -0.00382; that for CTGTATCA was -0.0153.

For AACTCCTC, the “PBM E-score” value came out at -0.268. The value for GGTGTCCA was -0.0191. With AGTCGCAC, the “PBM E-score” value turned out to be 0.296. Turning to GTCATCAC, the “PBM E-score” value was 0.229. Turning to CCTGACTC, the “PBM E-score” value came out at 0.479. ACATTTAT: the “PBM E-score” value was -0.0139. The value for CACGAGTC was 0.324; that for ATTGTGGG was 0.156; that for ATGAAACC was 0.137. On to GACGAGTA, for which the “PBM E-score” value was determined as 0.077. CGAGACTC: the “PBM E-score” value was 0.309. As for AGTCAGGG, the “PBM E-score” value amounted to 0.356. For the sequence AGCTGCGG, the “PBM E-score” value came to -0.115. The result for CACACACG reads 0.272. For GATTCGCC, the “PBM E-score” value came to 0.105. The value for ATTAATCA was 0.217.

Consider GTTCATTA, for which the “PBM E-score” value stood at -0.0167. The value for ACAGTTAA was 0.0518. As for CACGCGTA, the “PBM E-score” value was determined as -0.0315. Consider AAACAAGA, for which the “PBM E-score” value is 0.121. In the case of GTACACAC, the “PBM E-score” value was determined as 0.261.

Turning to CTGTGTAA, the “PBM E-score” value is 0.134. With GACGTTAC, the “PBM E-score” value was -0.062. In the case of AACTCGCC, the “PBM E-score” value worked out at 0.00825. Consider ACACGGAT, for which the “PBM E-score” value was 0.287. In the case of AGTCATTC, the “PBM E-score” value is 0.384. Turning to AGGGCTCC, the “PBM E-score” value amounted to -0.358. The result for AATAGTCG reads 0.148. Take CATGGTTC: the “PBM E-score” value came to 0.364. The value for AGGTCGTA was 0.107; that for AAAGTACA was 0.071; that for CCTGACAA was 0.0179. The value for GACTATGA was 0.289; that for GAGACACA was 0.14; that for CTCACCGA was 0.183. With ACGACTTA, the “PBM E-score” value came to -0.0824. On to TATATTCA, for which the “PBM E-score” value amounted to 0.0779. With CCAACAGA, the “PBM E-score” value was -0.0653.

In the case of AAGCTACC, the “PBM E-score” value turned out to be 0.00426. Regarding ACTTGGCG, the “PBM E-score” value is 0.0405. With CGCGACTC, the “PBM E-score” value is 0.449. As to CAACCTCC, the “PBM E-score” value was 0.0131. For GCTCATGA, the “PBM E-score” value turned out to be 0.16. Take AATCATCG: the “PBM E-score” value was determined as 0.334. For CTCATGAG, the “PBM E-score” value is 0.0895.

As to AACACAGC, the “PBM E-score” value stood at 0.229. For GGAGTGCA, the “PBM E-score” value was 0.14.

As for CATCAACG, the “PBM E-score” value was 0.131. On to GTCACGCA, for which the “PBM E-score” value was 0.0821. AAGGCCCT: the “PBM E-score” value was -0.164.

The values are drawn from the supplement of paper PMC3334620.
